38 compounds from PubChem BioAssay (NCATS) can be followed below.

Structures are written as SMILES. Results filed as inconclusive are left out. Activity calls are given as the source filed them. Calls come from the whole dose curve; as a rule, active = well fitted cell-killing curve with a large enough effect; inconclusive = small, poorly fitted or top-dose-only effect, or effect the other way; inactive = flat fitted curve, though single readings scatter. Where a SMILES comes first, the peptide text is derived from it. The star is where a group is joined. βNA = c1ccc2cc(N*)ccc2c1; Cbz = O=C(OCc1ccccc1)*
% is set by controls: 0 for no effect and ±100 for the full control effect.

The experiment concerns SKOV3. The experiment can be described thus: Primary qHTS to identify gynecologic anti-cancer compounds using libraries of approved drugs and bioactive compounds (AID 1345084). Note: nearly all actives have a fitted effect of over 55% in size. The note with it: Gynecologic cancer cell panel viability, ATPlite luminescence, 48 h; series mostly up to 57.5 µM; activity change, negative = cytotoxicity: at the top concentration. In short, it runs like this:
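ATP-based viability (ATPlite), 1,000 cells/well, 16 h pre-incubation, 48 h compound at 37 C, 5% CO2, 15 min RT before read.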
On the technique in general: qHTS replaces the single test concentration by a dilution series.
Take `Cc1ccccc1N1CCN(S(=O)(=O)C[C@]23CC[C@H](C[C@@H]2NC(=O)[C@@H](N)CCS(C)(=O)=O)C3(C)C)CC1`: the “activity change, negative = cytotoxicity” value is -1.44% (inactive).
Next, `O=C(OCc1ccccc1O[C@@H]1O[C@H](CO)[C@@H](O)[C@H](O)[C@H]1O)C1(O)C=CCCC1O` (stereo partly drawn): 12.8% [at 25.3 µM] (inactive); `C/C(=C/CO)CC[C@H]1[C@]2(C)C[C@H](O)CC(C)(C)[C@H]2CC[C@]1(C)O`: 0% [at 38.5 µM] (inactive).
With `C[C@@H]1C[C@@H](O)[C@@]23CO[C@]2(CO)CCC[C@@H]3[C@@]12C[C@@H](c1ccoc1)OC2=O` the figure was -2.01% [at 38.5 µM] (inactive); with `COc1cc2c(c(OC)c1O)C(c1ccc(O)cc1)C1C(=O)OC3C(COC(=O)C1=C2)OC(CO)(OC1OC(COC(=O)/C=C/c2ccc(OC4OC(C)C(O)C(O)C4O)cc2)C(O)C(O)C1O)C3O` (stereo not drawn), 25.2% [at 11.6 µM] (inactive).
With `C=C1C(=O)O[C@@H]2/C=C(\C)CC/C=C(\C(=O)O[C@@H]3O[C@H](CO)[C@@H](O)[C@H](O)[C@H]3O)CC[C@@H]12` the figure was -0.203% [at 25.3 µM] (inactive).
Take `CC(CC12CCCN1C(=O)C1CCCN1C2=O)OC(N)=O` (stereo not drawn): the “activity change, negative = cytotoxicity” value was 7.93% [at 38.5 µM] (inactive).
Take `Nc1ncnc2c1c(COc1cccc(Cl)c1)nn2C1CCOCC1`: the “activity change, negative = cytotoxicity” value was -9.53% (inactive).
Consider `CC1(C)C(=O)N2c3ccccc3C(O)(CC(C(=O)O)n3cnc4ccccc4c3=O)C2N1O` (stereo not drawn), for which the “activity change, negative = cytotoxicity” value was 5.71% [at 25.3 µM] (inactive).
`CC12CC34CC(O)C5C(CO)(CO)CC(=O)CC5(C)C3CC1C2C4` (stereo not drawn): the “activity change, negative = cytotoxicity” value is 29.9% [at 38.5 µM] (inactive).
Next, `O=C(O)Cc1cn([C@@H]2OC[C@@H](O[C@@H]3O[C@H](CO)[C@@H](O)[C@H](O)[C@H]3O)[C@H](O)[C@H]2O[C@@H]2O[C@H](CO)[C@@H](O)[C@H](O)[C@H]2O)c2ccccc12`: 8.21% [at 25.3 µM] (inactive); `CC(C)C1CCC(CO)=CC1/C=C(\CO)C(=O)OCC1(O)CCC(C(C)C)C2C=C(C(=O)O)COC(=O)C21` (stereo not drawn): 14.7% [at 25.3 µM] (inactive); `COC(=O)c1ccc(OC)cc1O[C@@H]1O[C@H](CO[C@@H]2OC[C@@H](O)[C@H](O)[C@H]2O)[C@@H](O)[C@H](O)[C@H]1O`: 6.93% [at 25.3 µM] (inactive).
For the compound `CCNC(=O)OC1CCN(c2nncc3cc(OC)c(OC)cc23)CC1`, the “activity change, negative = cytotoxicity” value was 21.4% (inactive).
With `CC1=CCC[C@@H]2[C@@](C)(CCc3ccoc3)[C@H](C(=O)O)CC[C@@]12C` the figure was 7.62% [at 38.5 µM] (inactive).
Regarding `C=C1C(=O)O[C@@H]2C[C@]3(C)[C@@H](CCC(C)=O)[C@@H]3C[C@H]12`, the “activity change, negative = cytotoxicity” value is 0.123% (inactive).
Next, `CCC(C)/C=C(C)/C=C/C1=CC2=C(Cl)C(=O)C(C)(OC(C)=O)C(=O)C2=CN1C(CCC(=O)O)C(=O)O` (stereo not drawn): 5.76% [at 25.3 µM] (inactive); `C=C[C@@]1(C)CCC2=C([C@H]1OC(C)=O)[C@H](OC(C)=O)CC1[C@](C)(C(=O)OC)CC[C@H](OC(C)=O)[C@]21C` (stereo partly drawn): 0.412% [at 25.3 µM] (inactive).
Take `COc1ccc(C2C(C(=O)O)C(C(=O)O)C2c2ccc(OC)cc2O[C@@H]2O[C@H](CO)[C@@H](O)[C@H](O)[C@H]2O)c(O[C@@H]2O[C@H](CO)[C@@H](O)[C@H](O)[C@H]2O)c1` (stereo partly drawn): the “activity change, negative = cytotoxicity” value is -11% [at 25.3 µM] (inactive).
With `Cc1ccccc1-n1nc(-c2c(-c3ccc(F)cc3)nn3c2NC[C@@H](CO)C3)ccc1=O` the figure was 16.2% (inactive); with `COc1cc(C(=O)OC[C@@]2(O)CO[C@@H](O[C@H]3[C@H](Oc4ccc(O)cc4)O[C@H](CO)[C@@H](O)[C@@H]3O)[C@@H]2O)cc(OC)c1O`, -10% [at 25.3 µM] (inactive).
With `CC(=O)OC/C(=C/C(=O)O)CC[C@@H]1C(CO)=CC[C@@H]2C(C)(C)CCC[C@@]12C` the figure was -6.48% [at 38.5 µM] (inactive).
With `C/C=C/C=C/C(O)=C1/C(=O)[C@]2(C)C(=O)[C@@](C)(O)[C@H]1[C@H]([C@@]1(C)OC(=O)C(C)=C1O)[C@H]2C(=O)CC/C=C/C` the figure was 15.4% [at 25.3 µM] (inactive); with `Cc1nc2cc(-c3cc(F)cc(C#N)c3)ccc2s1`, -1.22% (inactive); with `C=C(C)C(O)COc1ccc(CC(=O)O)cc1` (stereo not drawn), 0% (inactive).
Turning to `CC1(C)O[C@H]2CC(=O)OC[C@@]23C1=C(O)C(=O)[C@]1(C)C3CC[C@@]2(C)[C@H](c3ccoc3)OC(=O)[C@H]3O[C@]321` (stereo partly drawn), the “activity change, negative = cytotoxicity” value is 7.76% [at 25.3 µM] (inactive).
Next, `C[C@@H]1O[C@@H](O[C@H]2[C@H](OC(=O)[C@]34CCC(C)(C)C[C@H]3C3=CCC5[C@@]6(C)C[C@@H](O)[C@@H](O)[C@@](C)(CO)C6[C@H](O)C[C@@]5(C)[C@]3(C)CC4)OC[C@H](O)[C@@H]2O)[C@H](O)[C@H](O)[C@H]1O[C@@H]1OC[C@@H](O)[C@H](O[C@H]2O[C@H](C)[C@@H](O)[C@H](O)[C@@H]2O)[C@H]1O` (stereo partly drawn): -1.53% [at 11.6 µM] (inactive); `CC(C)CC(NC(=O)OCc1ccccc1)C(=O)NC(CC(C)C)C(=O)NC(CCC(=O)O)C(=O)Nc1ccc2ccccc2c1` (stereo not drawn) (Cbz-Leu-Leu-Glu-βNA; configuration not given here): 0% (inactive).
Next, `CC1CC2OCC3(O)CCC(O)C(C14CC(c1ccoc1)OC4=O)C23CO` (stereo not drawn): -13.7% [at 38.5 µM] (inactive); `COC(=O)C(CC1(O)c2ccccc2N2C(=O)C(C)(C)N(O)C21)n1cnc2ccccc2c1=O` (stereo not drawn): -3.19% [at 25.3 µM] (inactive).
In the case of `CC(=O)OC[C@]12[C@@H](OC(=O)c3ccoc3)C[C@@H]3[C@@H](OC(C)=O)[C@]1(OC3(C)C)[C@@](C)(O)C[C@H](OC(=O)c1ccoc1)[C@@H]2OC(=O)c1ccoc1`, the “activity change, negative = cytotoxicity” value was -2.25% [at 25.3 µM] (inactive).
Consider `CC(C)c1ccc2c(c1)CCC1[C@](C)(C(=O)O)CCC[C@]21C` (stereo partly drawn), for which the “activity change, negative = cytotoxicity” value is 1.98% (inactive).
Next, `CC[C@H]1OC(=O)[C@H](C)C(=O)[C@H](C)[C@@H](OC2O[C@H](C)C[C@H](N(C)C)[C@H]2O)[C@@H](C)C[C@@H](C)C(=O)/C=C/[C@]1(C)O` (stereo partly drawn): -6.29% [at 25.3 µM] (inactive); `C=C(CCO[C@@H]1O[C@H](CO)[C@@H](O)[C@H](O)[C@H]1O)C(=O)O`: 0.673% (inactive); `COC(=O)C1=C[C@@H](O)[C@@H](O)[C@H](O[C@@H]2O[C@H](CO)[C@@H](O)[C@H](O)[C@H]2OC(=O)/C=C/c2ccccc2)C1`: -19.7% [at 25.3 µM] (inactive).
Next, `COc1ccc(O[C@@H]2O[C@H](CO)[C@@H](O)[C@H](O)[C@H]2O)cc1OC`: 15.4% [at 38.5 µM] (inactive); `C=CC(C)(CC/C=C(\C)C(=O)OC[C@H]1O[C@@H](OC(C)(C=C)CC/C=C(\C)C(=O)O[C@H]2[C@H](O)[C@@H](O)[C@H](OC(C)(C=C)CC/C=C(\C)C(=O)O)O[C@@H]2CO)[C@H](O)[C@@H](O)[C@@H]1O)O[C@@H]1O[C@H](CO)[C@@H](O)[C@H](O)[C@H]1O` (stereo partly drawn): 0.327% [at 11.6 µM] (inactive).
Next, `CC(C)=C1C[C@@]2(C)C(=CC1=O)CC[C@@H](O)[C@@H]2C`: 3.07% (inactive).
